Several values for one entry are separate records, joined by “and”; a condition that tells them apart may be missing. Equal entries are not always repeated. Inconclusive results are not listed. Entries that show only a call come without a potency. Some compounds were tested as several samples or in several runs, with calls that do not always agree. Activity calls are given as the source filed them. Calls follow the shape of the dose curve; as a rule, active = well fitted curve in the direction sought with a large enough effect in the repeat runs; inconclusive = weak or mixed curves; inactive = no such curve, though single readings can be large; an effect the other way counts as inactive or inconclusive.
Experiments:
[1] = qHTS RealTime-Glo MT Cell Viability Assay in HepG2 cells - 40 hour (AID 1224870); also: nearly all actives have a fitted effect of over 50% in size
Summary of the method: (§1)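 HepG2 cells mixed with RealTime-Glo MT reagents (NanoLuc plus cell-permeant prosubstrate) were seeded at 600 cells/well, incubated 5 h at 37 C/5% CO2, then pinned with compounds in DMSO; nonlytic luminescence tracked viability during 40 h treatment.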

[2] = A CellTox Green Cytotoxicity Assay to monitor cytotoxicity in HEK293 cells - 40 hour (AID 1224871); also: nearly all actives have a fitted effect of over 45% in size
Summary of the method: (§2)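 Nonlytic real-time cytotoxicity: HEK293 + CellTox Green reagent plated, 5 h preincubation, pintool compound addition (23 nL in DMSO), 37 C for 40 h, fluorescence measured at successive time points.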

[3] = qHTS RealTime-Glo MT Cell Viability Assay in HEK293 cells - 16 hour (AID 1224872); also: nearly all actives have a fitted effect of over 50% in size; also: potency is read from the fitted curve at half-maximal effect
Summary of the method: (§3)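 Assay medium contained NanoLuc luciferase plus cell-permeant prosubstrate, added with HEK293 cells at 600 cells/well. After 5 h at 37 C/5% CO2 compounds were added; plates stayed at 37 C for 40 h with serial luminescence reads.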

[4] = qHTS RealTime-Glo MT Cell Viability Assay in HepG2 cells - 8 hour (AID 1224873); also: nearly all actives have a fitted effect of over 55% in size
Summary of the method: as §1

[5] = qHTS RealTime-Glo MT Cell Viability Assay in HEK293 cells - 40 hour (AID 1224874); details: RealTime-Glo luminescence; max response: stronger effect = lower value; also: nearly all actives have a fitted effect of over 50% in size; also: potency is read from the fitted curve at half-maximal effect
Summary of the method: (§4)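 Cells were seeded together with NanoLuc luciferase and a prosubstrate that viable cells reduce to a luciferase substrate. After a 5 h incubation at 37 C/5% CO2, compounds were added and luminescence was measured repeatedly during 40 h of treatment.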

[6] = A CellTox Green Cytotoxicity Assay to monitor cytotoxicity in HEK293 cells - 24 hour (AID 1224875); also: series mostly up to about 77 µM; nearly all actives have a fitted effect of over 45% in size
Summary of the method: as §2

[7] = A CellTox Green Cytotoxicity Assay to monitor cytotoxicity in HepG2 cells - 16 hour (AID 1224876); also: nearly all actives have a fitted effect of over 45% in size
Summary of the method: (§5)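 Read-out is fluorescence of a cyanine dye excluded from live cells that stains DNA of dead HepG2 cells, with signal proportional to cytotoxicity. Plates were read at 0, 8, 16, 24, 32 and 40 h after compound addition.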

[8] = qHTS RealTime-Glo MT Cell Viability Assay in HepG2 cells - 32 hour (AID 1224877); also: nearly all actives have a fitted effect of over 55% in size
Summary of the method: (§6)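 qHTS, HepG2, 600 cells/well, RealTime-Glo (NanoLuc + prosubstrate) added with cells; 5 h preincubation; DMSO compound addition; 37 C; luminescence at 0/8/16/24/32/40 h.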

[9] = A CellTox Green Cytotoxicity Assay to monitor cytotoxicity in HepG2 cells - 24 hour (AID 1224878); also: nearly all actives have a fitted effect of over 45% in size
Summary of the method: as §5

[10] = A CellTox Green Cytotoxicity Assay to monitor cytotoxicity in HepG2 cells - 40 hour (AID 1224879); also: nearly all actives have a fitted effect of over 40% in size
Summary of the method: as §5

[11] = qHTS RealTime-Glo MT Cell Viability Assay in HEK293 cells - 0 hour (AID 1224880)
Summary of the method: as §4

[12] = A CellTox Green Cytotoxicity Assay to monitor cytotoxicity in HEK293 cells - 32 hour (AID 1224881); also: nearly all actives have a fitted effect of over 40% in size
Summary of the method: as §2

[13] = A CellTox Green Cytotoxicity Assay to monitor cytotoxicity in HepG2 cells - 0 hour (AID 1224882); also: nearly all actives have a fitted effect of over 35% in size
Summary of the method: as §5

[14] = A CellTox Green Cytotoxicity Assay to monitor cytotoxicity in HepG2 cells - 32 hour (AID 1224883); also: nearly all actives have a fitted effect of over 50% in size
Summary of the method: as §5

[15] = A CellTox Green Cytotoxicity Assay to monitor cytotoxicity in HEK293 cells - 8 hour (AID 1224884); also: nearly all actives have a fitted effect of over 35% in size
Summary of the method: as §2

[16] = qHTS RealTime-Glo MT Cell Viability Assay in HepG2 cells - 16 hour (AID 1224885); also: nearly all actives have a fitted effect of over 50% in size
Summary of the method: as §6

[17] = qHTS RealTime-Glo MT Cell Viability Assay in HEK293 cells - 24 hour (AID 1224886); also: nearly all actives have a fitted effect of over 50% in size; also: potency is read from the fitted curve at half-maximal effect
Summary of the method: as §3

[18] = qHTS RealTime-Glo MT Cell Viability Assay in HEK293 cells - 8 hour (AID 1224887); also: nearly all actives have a fitted effect of over 50% in size; also: potency is read from the fitted curve at half-maximal effect
Summary of the method: as §4

[19] = A CellTox Green Cytotoxicity Assay to monitor cytotoxicity in HEK293 cells - 16 hour (AID 1224888); also: nearly all actives have a fitted effect of over 35% in size
Summary of the method: as §2

[20] = qHTS RealTime-Glo MT Cell Viability Assay in HepG2 cells - 0 hour (AID 1224889); also: nearly all actives have a fitted effect of over 50% in size
Summary of the method: as §6

CN(C)CCOC(=O)COc1ccc(Cl)cc1
outcome [1]: inactive
Potency [2]: inactive
Potency [3]: inactive
Potency [4]: inactive
max response [5]: -6.44% (inactive) and 0.203% (inactive)
Potency [6]: inactive
outcome [7]: inactive
outcome [8]: inactive
Potency [9]: inactive
Potency [10]: inactive
outcome [11]: inactive
Potency [12]: inactive
outcome [13]: inactive
Potency [14]: inactive
outcome [15]: inactive
Potency [16]: inactive
Potency [17]: inactive
Potency [18]: inactive
Potency [19]: inactive

CC(C)c1cccc(C(C)C)c1
outcome [1]: inactive
Potency [2]: inactive
Potency [3]: inactive
Potency [4]: inactive
max response [5]: 2.88% (inactive) and 7.17% (inactive)
Potency [6]: inactive
outcome [7]: inactive
outcome [8]: inactive
Potency [9]: inactive
Potency [10]: inactive
outcome [11]: inactive
Potency [12]: inactive
outcome [13]: inactive
Potency [14]: inactive
outcome [15]: inactive
Potency [16]: inactive
Potency [17]: inactive
Potency [18]: inactive
Potency [19]: inactive

CC(=O)OCCOC(C)=O
outcome [1]: inactive
Potency [2]: inactive
Potency [3]: inactive
Potency [4]: inactive
max response [5]: -0.882% (inactive) and 2.01% (inactive)
Potency [6]: inactive
outcome [7]: inactive
outcome [8]: inactive
Potency [9]: inactive
Potency [10]: inactive
outcome [11]: inactive
Potency [12]: inactive
outcome [13]: inactive
Potency [14]: inactive
outcome [15]: inactive
Potency [16]: inactive
Potency [17]: inactive
Potency [18]: inactive
Potency [19]: inactive

Cc1ccc(S(=O)(=O)N=C=O)cc1
outcome [1]: inactive
Potency [2]: inactive
Potency [3]: inactive
Potency [4]: inactive
max response [5]: 0.611% (inactive) and -0.578% (inactive)
Potency [6]: inactive
outcome [7]: inactive
outcome [8]: inactive
Potency [9]: inactive
Potency [10]: inactive
outcome [11]: inactive
Potency [12]: inactive
outcome [13]: inactive
Potency [14]: inactive
outcome [15]: inactive
Potency [16]: inactive
Potency [17]: inactive
Potency [18]: inactive
Potency [19]: inactive

C=C(C)[C@H]1CC=C(C)C(=O)C1
outcome [1]: inactive
Potency [2]: inactive
Potency [3]: inactive
Potency [4]: inactive
max response [5]: -1.87% (inactive) and 0.747% (inactive)
Potency [6]: inactive
outcome [7]: inactive
outcome [8]: inactive
Potency [9]: inactive
Potency [10]: inactive
outcome [11]: inactive
Potency [12]: inactive
outcome [13]: inactive
Potency [14]: inactive
outcome [15]: inactive
Potency [16]: inactive
Potency [17]: inactive
Potency [18]: inactive
Potency [19]: inactive

N[C@H](Cc1c[nH]c2ccccc12)C(=O)O
outcome [1]: inactive
Potency [2]: inactive
Potency [3]: inactive
Potency [4]: inactive
max response [5]: 20.7% (inactive) and 3.97% (inactive)
Potency [6]: inactive
outcome [7]: inactive
outcome [8]: inactive
Potency [9]: inactive
Potency [10]: inactive
outcome [11]: inactive
Potency [12]: inactive
outcome [13]: inactive
Potency [14]: inactive
outcome [15]: inactive
Potency [16]: inactive
Potency [17]: inactive
Potency [18]: inactive
Potency [19]: inactive

CCCCCCCCCCCC(=O)OC
outcome [1]: inactive
Potency [2]: inactive
Potency [3]: inactive
Potency [4]: inactive
max response [5]: -2.49% (inactive) and 7.82% (inactive)
Potency [6]: inactive
outcome [7]: inactive
outcome [8]: inactive
Potency [9]: inactive
Potency [10]: inactive
outcome [11]: inactive
Potency [12]: inactive
outcome [13]: inactive
Potency [14]: inactive
outcome [15]: inactive
Potency [16]: inactive
Potency [17]: inactive
Potency [18]: inactive
Potency [19]: inactive

CCO[Si](CCC#N)(OCC)OCC
outcome [1]: inactive
Potency [2]: inactive
Potency [3]: inactive
Potency [4]: inactive
max response [5]: 7.39% (inactive) and 2.23% (inactive)
Potency [6]: inactive
outcome [7]: inactive
outcome [8]: inactive
Potency [9]: inactive
Potency [10]: inactive
outcome [11]: inactive
Potency [12]: inactive
outcome [13]: inactive
Potency [14]: inactive
outcome [15]: inactive
Potency [16]: inactive
Potency [17]: inactive
Potency [18]: inactive
Potency [19]: inactive

CC(C)CC(=O)CC(C)CC(C)C (stereo not drawn)
outcome [1]: inactive
Potency [2]: inactive
Potency [3]: inactive
Potency [4]: inactive
Potency [5]: 15.5 µM (active)
max response [5]: 0.688% (inactive)
Potency [6]: inactive
outcome [7]: inactive
outcome [8]: inactive
Potency [9]: inactive
Potency [10]: inactive
outcome [11]: inactive
Potency [12]: inactive
outcome [13]: inactive
Potency [14]: inactive
outcome [15]: inactive
Potency [16]: inactive
Potency [17]: inactive and 19.5 µM (active)
Potency [18]: inactive
Potency [19]: inactive
Potency [20]: inactive

O=C(O)c1ccc(S(=O)(=O)N(Cl)Cl)cc1
outcome [1]: inactive
Potency [2]: inactive
Potency [3]: 49.3 µM (active) and inactive
Potency [4]: inactive
Potency [5]: 43.9 µM (active)
max response [5]: 0.122% (inactive)
Potency [6]: inactive
outcome [7]: inactive
outcome [8]: inactive
Potency [9]: inactive
Potency [10]: inactive
outcome [11]: inactive
Potency [12]: inactive
outcome [13]: inactive
Potency [14]: inactive
outcome [15]: inactive
Potency [16]: inactive
Potency [17]: 49.3 µM (active) and inactive
Potency [18]: 49.3 µM (active) and inactive
Potency [19]: inactive

COC(=O)c1cccnc1
outcome [1]: inactive
Potency [2]: inactive
Potency [3]: inactive
Potency [4]: inactive
max response [5]: 0.779% (inactive) and 5.01% (inactive)
Potency [6]: inactive
outcome [7]: inactive
outcome [8]: inactive
Potency [9]: inactive
Potency [10]: inactive
outcome [11]: inactive
Potency [12]: inactive
outcome [13]: inactive
Potency [14]: inactive
outcome [15]: inactive
Potency [16]: inactive
Potency [17]: inactive
Potency [18]: inactive
Potency [19]: inactive
Potency [20]: inactive

CCCCCC(=O)O
outcome [1]: inactive
Potency [2]: inactive
Potency [3]: inactive
Potency [4]: inactive
max response [5]: 18.5% (inactive) and 15.2% (inactive)
Potency [6]: inactive
outcome [7]: inactive
outcome [8]: inactive
Potency [9]: inactive
Potency [10]: inactive
outcome [11]: inactive
Potency [12]: inactive
outcome [13]: inactive
Potency [14]: inactive
outcome [15]: inactive
Potency [16]: inactive
Potency [17]: inactive
Potency [18]: inactive
Potency [19]: inactive
Potency [20]: inactive

CSc1ccc(Cl)cc1
outcome [1]: inactive
Potency [2]: inactive
Potency [3]: inactive
Potency [4]: inactive
max response [5]: -0.983% (inactive) and -3.28% (inactive)
Potency [6]: inactive
outcome [7]: inactive
outcome [8]: inactive
Potency [9]: inactive
Potency [10]: inactive
outcome [11]: inactive
Potency [12]: inactive
outcome [13]: inactive
Potency [14]: inactive
outcome [15]: inactive
Potency [16]: inactive
Potency [17]: inactive
Potency [18]: inactive
Potency [19]: inactive
Potency [20]: inactive

Source: PubChem BioAssay (Tox21)
